As usually defined, the inhibition is the relative decrease from the control value, in per cent.

The results in this text go back to ChEMBL document CHEMBL3433997, “St. Jude Leishmania screening dataset” (2016).

The structures appear in SMILES notation.

Assay type in all cases: functional
Assay [1] has as its target Solute carrier family 2, facilitated glucose transporter member 1 (Homo sapiens) (UniProt P11166). Nature of the assay: ST_JUDE_LEISH: Cytotoxicity at 2uM final concentration against transgenic Leishmania Mexicana promastigotes LmGLUT1 that are glucose transport deficient and complemented with the human glucose transporter GLUT1. Activity is measured by DNA content using SYBR green in vitro.

For assay [2], the target named is Hexose transporter 1 (Plasmodium falciparum) (UniProt O97467). Briefly: ST_JUDE_LEISH: Cytotoxicity at 2uM final concentration against transgenic Leishmania Mexicana promastigotes LmPfHT that are glucose transport deficient and complemented with the Plasmodium falciparum hexose transporter. Activity is measured by DNA content using SYBR green in vitro.
Assay [3] concerns the target Glucose transporter (Leishmania mexicana) (UniProt O61059). Nature of the assay: ST_JUDE_LEISH: Cytotoxicity at 2uM final concentration against transgenic Leishmania Mexicana promastigotes LmGT2 that are glucose transport deficient and complemented with the L. Mexicana glucose transporter 2. Activity is measured by DNA content using SYBR green in vitro.

Chain of Solute carrier family 2, facilitated glucose transporter member 1 (Homo sapiens) (P11166 whole entry): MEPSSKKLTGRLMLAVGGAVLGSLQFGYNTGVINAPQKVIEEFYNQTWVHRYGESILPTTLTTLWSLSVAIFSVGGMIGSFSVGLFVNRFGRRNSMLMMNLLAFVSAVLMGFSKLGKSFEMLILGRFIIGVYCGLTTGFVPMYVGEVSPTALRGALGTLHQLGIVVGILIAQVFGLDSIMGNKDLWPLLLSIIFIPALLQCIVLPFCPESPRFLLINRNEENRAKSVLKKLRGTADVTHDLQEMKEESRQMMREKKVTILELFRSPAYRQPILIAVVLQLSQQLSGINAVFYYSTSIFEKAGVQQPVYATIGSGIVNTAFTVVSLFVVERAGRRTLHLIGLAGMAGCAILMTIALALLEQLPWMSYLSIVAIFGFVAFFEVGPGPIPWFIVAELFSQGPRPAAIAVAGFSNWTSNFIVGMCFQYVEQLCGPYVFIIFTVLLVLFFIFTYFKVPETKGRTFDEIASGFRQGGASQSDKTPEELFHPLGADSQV

With `O=C(NCCCCN1CCC(c2c[nH]c3ccccc23)CC1)c1sc(-c2ccc(C(F)(F)F)cc2)nc1CO`, the inhibition in assay [1] was determined as 7.38%; in assay [2], 8.88%; in assay [3], 5.81%.

As to `O=C(/C=C/c1ccc(Cl)c(Cl)c1)NCCCCCN1CCC(c2cn[nH]c2-c2ccccc2)CC1`, the inhibition was determined as 4.33% in assay [1], 3.45% in assay [2] and 1.87% in assay [3].

On to `O=C(Nc1cc(Cl)cc(Cl)c1)N[C@H]1CCN(CCCCCNC(=O)C2CC2c2ccc(Cl)c(Cl)c2)C1` (some centres not stated), for which the figures for the inhibition in assay [1], in assay [2] and in assay [3] were 0.25%, -1.16% and 2.06%, respectively.

In the case of `COc1ccc(Cl)c(CC2c3cc(O)c(Cl)cc3CCN2C)c1` (configuration not stated), the inhibition was -0.53% in assay [1], -0.87% in assay [2] and -1.58% in assay [3].

Turning to `CCCc1cc(Cc2cnc(N)nc2N)cc2c1OC(C)C2C` (configuration not stated), the inhibition stood at 8.26% in assay [1], 8.61% in assay [2] and 5.24% in assay [3].

Consider `CCC(=Cc1cccc([N+](=O)[O-])c1)C(=O)NCC1CCN(c2nc3cc(OC)c(OC)cc3c(=N)[nH]2)CC1`, for which the values for the inhibition in assay [1], in assay [2] and in assay [3] were 5.64%, 7.07% and 6.83%, respectively.

`CN(CCN)Cc1cccc(-c2cccc(-c3nc4cc(F)ccc4[nH]3)c2)c1`: the inhibition was 1.11% in assay [1], 1.79% in assay [2] and -1.76% in assay [3].

`N#Cc1ccc2c(c1)CN(C1CCC(NC(=O)/C=C/c3cc(C(F)(F)F)cc(C(F)(F)F)c3)CC1)CCC2` (configuration not stated): the inhibition in assay [1] was 1.63%; in assay [2], 1.36%; in assay [3], 0.57%.

On to `O=C(Cc1ccsc1)NCC(c1ccccc1Cl)c1c[nH]c2ccccc12` (configuration not stated), for which the inhibition amounted to 6.27% in assay [1], 5.24% in assay [2] and 4.67% in assay [3].
